Several values for one entry are separate records, joined by “and”; a condition that tells them apart may be missing. Identical values can stand only once.

This assay concerns HepG2. In words: GSK_TCMDC: Percent inhibition of human HepG2 cell line. Test compounds present at 10uM. The assay is classed as functional.
A word on the Inhibition: it is the share of the control response that was lost under treatment. Higher therefore signals strong suppression. In turn, `Nc1cccc(-c2ccc3ccnc(N)c3c2)c1` yielded an Inhibition of 30%.
In the case of `COCc1nc(N)nc(N)c1-c1ccc(Cl)c(Cl)c1` it was 4%.
`CCNc1cc(C(=O)N[C@@H](Cc2ccccc2)[C@H](O)CN[C@@H](C)c2ccccc2)cc(N2CCCC2=O)c1` registered an Inhibition of 7%.
For the compound `COc1ccc(C2CC(=O)C3=C(C2)NC(C)=C(C(=O)OC(C)C)C3c2ccccc2F)cc1OC` (stereo not given), the Inhibition was 14%.
In the case of `CN(C)Cc1ccc(-c2cc3ncnc(Nc4ccc(OCc5cccc(F)c5)c(Cl)c4)c3s2)[nH]1` it was 53%; in that of `CCN(CC)CCN(Cc1ccc(-c2ccc(C(F)(F)F)cc2)cc1)C(=O)Cn1c(SCc2ccc(F)c(F)c2F)nc(=O)c2c1CCC2.O=C(O)C(O)C(O)C(=O)O`, 100%.
In the case of `Cc1ccc(CCC(C)NCC(O)c2cccc(C(F)(F)F)c2)cc1` (stereo not given) it was 0%; in that of `COCCNCc1ncsc1-c1ccc2c(Nc3ccc(Oc4ccccc4)cc3)ccnc2c1`, 34%; in that of `Cc1cccc2nc(-c3cccc(-c4cccc(C(=O)N5CCCCC5CN5CCC(O)C5)c4)c3)[nH]c12` (stereo not given), 19%.
Take `c1ccc(-c2cc(NCCCn3ccnc3)nc(-c3cccnc3)n2)cc1`: the Inhibition was 15%.
In the case of `COc1ccc2ncc(F)c(CCN3CC(O)C(CNCc4nc5c(cc4Cl)OCC(=O)N5)C3)c2n1.Cl` (stereo not given) it was 12% and 13% and 5%; in that of `CCNc1cc(C(=O)N[C@@H](Cc2ccccc2)[C@H](O)CNC(C)C)cc(N2CC(c3ccccc3)CCS2(=O)=O)c1` (stereo not given in full), 0%.
In the case of `CCCN/C=N/c1cc(-c2csc(NC(=N)N)n2)cc([N+](=O)[O-])c1` it was 12%; in that of `Nc1ncc(-c2ccsc2)c2ccc(-c3cnc[nH]3)cc12`, 31%.
Consider `O=C(O)C(F)(F)F.c1ccc(CN2CCC(NCc3ccccc3-c3cccc(CNC4CCCC4)c3)CC2)cc1`, for which the Inhibition was 35%.
In the case of `Oc1ccc2ncnc(Nc3ccc(OCc4cccc(F)c4)c(Cl)c3)c2c1` it was 24%; in that of `CCCCN1C(=O)C2CC(=O)CC(C3CCCCC3)C2C1=O` (stereo not given), 0%; in that of `OC1(c2ccccc2)c2cc(Cl)ccc2OC1c1nc2c(Cl)ccc(Cl)c2o1` (stereo not given), 7%.
In turn, `COc1c(C2CCN(CCCCNC(=O)c3ccc(NC(=O)c4ccc(C#N)cc4)cc3)CC2)ccc2c1CCCC2` gave an Inhibition of 81%.
With `O=C(NCCCN1CCOCC1)c1cccc(Nc2nccc(Nc3ccc(Oc4ccccc4)cc3)n2)c1`, the Inhibition is 34%.
In the case of `O=C(c1ccc(O)c(-c2cc(Cl)cc(Cl)c2)c1)N1CCCC1` it was 3%; in that of `COc1cccc(Nc2nc(Nc3cccc(C#N)c3)cc(C(F)(F)F)n2)c1`, 15%.
In the case of `Cl.N#Cc1ccc2c(c1)CCN(CCC1CCC(NC(=O)/C=C/c3cc(Br)cs3)CC1)CC2` (stereo not given) it was 3%.
In the case of `Cc1ccc(Nc2nc(N)c3ccccc3n2)cc1.Cl` it was 9%.
`COc1ccc2nccc([C@@H](O)CN3CCC(NC(=O)C(c4cc5ccccc5o4)N4CCN(c5ccccc5OC)CC4)CC3)c2c1` (stereo not given in full): the Inhibition is given as 14%.

For the origin of these results see ChEMBL document CHEMBL1157539, “Thousands of chemical starting points for antimalarial lead identification” (Nature, 2010).
